A number with no mark means an inactive call. Records with an inconclusive call do not appear. Calls of active or inactive are those of the source. Unless noted, calls come from the whole dose curve; as a rule, active = well fitted curve in either direction with a large enough effect (not every such curve was filed as active); inconclusive = small, poorly fitted or top-dose-only effect, or another doubt; inactive = flat fitted curve, though single readings scatter.
Legend:
[1] = AP1 Signaling Pathway (AID 357); settings: ME-180 AP-1-bla reporter, EGF-induced, beta-lactamase ratio, 5 h; at 17.2 µM (top of the series) unless noted; note: % is set by controls: 0 for no effect and ±100 for the full control effect
Procedure, shortened: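 AP-1-bla ME-180 cells with beta-lactamase reporter under AP-1 response element, stimulated with EC50 EGF; compounds titrated, 5 hours at 37 degrees Celsius. CCF4 read at 460/530 nm ratio; positive and negative modulators judged by AC50.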

[2] = NFAT Signaling Pathway (AID 444); settings: Jurkat NFAT-bla M1, carbachol, beta-lactamase ratio, 5 h; at 17.2 µM (top of the series) unless noted;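 note: carbachol stimulus at about its EC50 of 1 µM final; % is set by controls: 0 for no effect and ±100 for the full control effect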
Procedure, shortened: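 Jurkat cells with NFAT-driven β-lactamase reporter and co-expressed M1 receptor, stimulated with carbachol (final 1 uM, ~EC50), compound titration, 5 h at 37 °C. CCF4 loaded 1 h at RT; 460/530 nm ratio gave %activity and AC50.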

[3] = Stat Signaling Pathway (AID 446); settings: ME-180 SIE beta-lactamase reporter, IL-6 stimulated, 5 h; at 17.2 µM (top of the series) unless noted;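 note: ME-180 cervical cancer cells given 40 pM IL-6 alongside compound; SIE-controlled beta-lactamase reporter measured as 460/530 nm FRET emission ratio; % is set by controls: 0 for no effect and ±100 for the full control effect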
Procedure, shortened: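 Reporter line: ME-180 cervical carcinoma, SIE-beta-lactamase. Treatment: compound with 40 pM IL-6, 5 hrs, 37 C, in low-serum OPTI-MEM with 10 mM HEPES pH 7.3. Detection: 460/530 nm fluorescence.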

[4] = target: Glucocorticoid receptor (Homo sapiens) (UniProt P04150); test: GR-GFP Redistribution (AID 450;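 active = compounds whose dose series gives a full or clear partial fitted curve of increased nuclear translocation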; note: potency is the fitted concentration of half-maximal effect)
Sequence of Glucocorticoid receptor (Homo sapiens) (P04150 whole entry, looked up): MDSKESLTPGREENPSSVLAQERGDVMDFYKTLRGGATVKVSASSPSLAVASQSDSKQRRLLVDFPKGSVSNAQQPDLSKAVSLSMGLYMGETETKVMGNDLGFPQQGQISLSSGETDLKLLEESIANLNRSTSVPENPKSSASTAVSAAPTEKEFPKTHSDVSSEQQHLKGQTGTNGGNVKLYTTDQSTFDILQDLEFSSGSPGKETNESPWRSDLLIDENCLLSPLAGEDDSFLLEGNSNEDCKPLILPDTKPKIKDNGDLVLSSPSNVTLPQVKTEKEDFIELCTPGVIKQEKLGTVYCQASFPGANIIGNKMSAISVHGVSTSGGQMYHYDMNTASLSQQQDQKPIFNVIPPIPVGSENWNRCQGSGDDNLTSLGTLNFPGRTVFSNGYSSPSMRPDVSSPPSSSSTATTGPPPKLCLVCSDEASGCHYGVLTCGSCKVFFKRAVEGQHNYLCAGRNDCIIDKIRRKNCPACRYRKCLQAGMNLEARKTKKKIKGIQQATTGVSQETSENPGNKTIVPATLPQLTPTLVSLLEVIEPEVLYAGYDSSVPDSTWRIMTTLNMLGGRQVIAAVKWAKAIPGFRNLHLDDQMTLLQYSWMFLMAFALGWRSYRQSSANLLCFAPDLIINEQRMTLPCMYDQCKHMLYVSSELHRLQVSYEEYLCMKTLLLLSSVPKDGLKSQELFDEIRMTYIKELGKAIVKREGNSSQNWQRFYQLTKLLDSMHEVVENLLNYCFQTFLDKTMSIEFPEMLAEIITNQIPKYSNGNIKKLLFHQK

Cn1c(=O)n(CC(=O)Nc2ccccc2)c2ccccc21
activity change, negative = inhibition [1]: -5.57%
activity change, negative = inhibition [2]: -4.15%
activity, negative = inhibition [3]: -7.48%
Potency [4]: > 20.6 µM

COc1ccccc1NC(=O)c1c(C)cc(=O)oc1C
activity change, negative = inhibition [1]: 13%
activity change, negative = inhibition [2]: 12.5%
activity, negative = inhibition [3]: 0.453%
Potency [4]: > 20.6 µM

O=C(NCCCNCc1ccccc1)/C(=N\O)c1ccccc1
activity change, negative = inhibition [1]: -2.86%
activity change, negative = inhibition [2]: -1.67%
activity, negative = inhibition [3]: 4.93%
Potency [4]: > 20.6 µM

COC(=O)c1ccc(=O)n(Cc2ccco2)c1
activity change, negative = inhibition [1]: 4.81%
activity change, negative = inhibition [2]: -1.77%
activity, negative = inhibition [3]: -2.94%
Potency [4]: > 20.6 µM

Cc1ccc(-c2nnc(OCCN3CCOCC3)c3ccccc23)cc1
activity change, negative = inhibition [1]: -9.96%
activity change, negative = inhibition [2]: 5.38%
activity, negative = inhibition [3]: -1.56%
Potency [4]: > 20.6 µM

COc1ccccc1OCC(=O)Nc1ccc(S(=O)(=O)Nc2cc(C)nc(C)n2)cc1
activity change, negative = inhibition [1]: -4.5%
activity change, negative = inhibition [2]: -9.32%
activity, negative = inhibition [3]: -5.19%
Potency [4]: > 20.6 µM

COc1ccc2[nH]c(C)c(C(=O)CN3CCOCC3)c2c1
activity change, negative = inhibition [1]: 12.7%
activity change, negative = inhibition [2]: -9.22%
activity, negative = inhibition [3]: -2.66%
Potency [4]: > 20.6 µM

S=c1[nH]nc(-c2ccco2)n1C1CCCCC1
activity change, negative = inhibition [1]: -7.16%
activity change, negative = inhibition [2]: 12.4%
activity, negative = inhibition [3]: 1.34%
Potency [4]: > 20.6 µM

COc1ccc(-c2onc(C)c2-c2ccccc2)c(O)c1
activity change, negative = inhibition [1]: -16.7%
activity change, negative = inhibition [2]: 9.81%
activity, negative = inhibition [3]: -25.2%
Potency [4]: > 20.6 µM

O=C1C2ON(c3ccccc3)C(c3cccnc3)C2C(=O)N1c1ccc(Cl)c(Cl)c1 (stereo not drawn)
activity change, negative = inhibition [1]: -4.98%
activity change, negative = inhibition [2]: 16%
activity, negative = inhibition [3]: -9.39%
Potency [4]: > 20.6 µM

CC1(C)Cc2c(sc3nc4n(c(=N)c23)CCC4)CO1
activity change, negative = inhibition [1]: -5.14%
activity change, negative = inhibition [2]: -4.64%
activity, negative = inhibition [3]: 4.33%
Potency [4]: > 20.6 µM

Clc1ccc(-n2ncc3c(NCCCn4ccnc4)ncnc32)cc1
activity change, negative = inhibition [1]: -4.22%
activity change, negative = inhibition [2]: -6.43%
activity, negative = inhibition [3]: -0.823%
Potency [4]: > 20.6 µM

O=C(c1ccc(N2C(=O)C3CC=C(Cl)CC3C2=O)cc1)N1CCCCC1 (stereo not drawn)
activity change, negative = inhibition [1]: -18.4%
activity change, negative = inhibition [2]: 13%
activity, negative = inhibition [3]: -8.18%
Potency [4]: > 20.6 µM

Clc1ccc(-c2cn3c(n2)CCC3)cc1
activity change, negative = inhibition [1]: 4.83%
activity change, negative = inhibition [2]: -26.9%
activity, negative = inhibition [3]: 7.31%
Potency [4]: > 20.6 µM

Cc1nnc2n(-c3ccccc3)c(=O)c3c4c(sc3n12)CC(C)CC4 (stereo not drawn)
activity change, negative = inhibition [1]: 3.4%
activity change, negative = inhibition [2]: -3.87%
activity, negative = inhibition [3]: -2.29%
Potency [4]: > 20.6 µM

O=C(NCc1ccccc1)c1ccc(=O)[nH]n1
activity change, negative = inhibition [1]: 2.35%
activity change, negative = inhibition [2]: -2.12%
activity, negative = inhibition [3]: 5.54%
Potency [4]: > 20.6 µM

CCCCOC(=O)CSC1=C(C#N)C(c2ccc3c(c2)OCO3)CC(=O)N1 (stereo not drawn)
activity change, negative = inhibition [1]: -13%
activity change, negative = inhibition [2]: 19.6%
activity, negative = inhibition [3]: -9.97%
Potency [4]: > 20.6 µM

CCOC(=O)C1=C(CSc2nc(C)cc(C)c2C#N)OC(N)=C(C#N)C1c1cccs1 (stereo not drawn)
activity change, negative = inhibition [1]: 18.8%
activity change, negative = inhibition [2]: -27.2%
activity, negative = inhibition [3]: -6.58%
Potency [4]: > 20.6 µM

O=C1[C@@H]2[C@H](C(=O)N1O)[C@H]1C=C[C@@H]2C1
activity change, negative = inhibition [1]: 5.39%
activity change, negative = inhibition [2]: -15.3%
activity, negative = inhibition [3]: 10.4%
Potency [4]: > 20.6 µM

FC(F)(F)c1cccc(-n2cccc2/C=N/n2cnnc2)c1
activity change, negative = inhibition [1]: 8.38%
activity change, negative = inhibition [2]: -0.658%
activity, negative = inhibition [3]: 10.7%
Potency [4]: > 20.6 µM

COc1ccc(OC)c(C2/C(=C(/O)c3ccc(C)cc3)C(=O)C(=O)N2Cc2ccco2)c1 (stereo not drawn)
activity change, negative = inhibition [1]: -0.882%
activity change, negative = inhibition [2]: -17.7%
activity, negative = inhibition [3]: -18.2%
Potency [4]: > 20.6 µM

C=C(C)CN1CCN(c2c(CCC#N)c(C)c(C#N)c3nc4ccccc4n23)CC1
activity change, negative = inhibition [1]: 6.83%
activity change, negative = inhibition [2]: 20%
activity, negative = inhibition [3]: 9.9%
Potency [4]: > 20.6 µM

CNc1nc(C)c(C#N)cc1C(C)=O
activity change, negative = inhibition [1]: -13.3%
activity change, negative = inhibition [2]: -1.5%
activity, negative = inhibition [3]: -6.02%
Potency [4]: > 20.6 µM

COc1ccc2c(=O)c(-c3nc(C)cs3)coc2c1
activity change, negative = inhibition [1]: 13.2%
activity change, negative = inhibition [2]: 15.3%
activity, negative = inhibition [3]: 12.4%
Potency [4]: > 20.6 µM

Cc1cccc(N(CC(O)CN(C)C)S(=O)(=O)c2ccccc2)c1 (stereo not drawn)
activity change, negative = inhibition [1]: -9.68%
activity change, negative = inhibition [2]: -3.01%
activity, negative = inhibition [3]: 3.62%
Potency [4]: > 20.6 µM

CC1(C)Cc2c(sc3c2C(=O)N(c2ccccc2)C2=NCCCN23)CO1
activity change, negative = inhibition [1]: 9.3%
activity change, negative = inhibition [2]: -14.6%
activity, negative = inhibition [3]: 5.74%
Potency [4]: > 20.6 µM

COc1ccc(C2N3CC4(C)CN2CC(C)(C3)C4O)cc1OC (stereo not drawn)
activity change, negative = inhibition [1]: 9.87%
activity change, negative = inhibition [2]: -5.44%
activity, negative = inhibition [3]: 15.4%
Potency [4]: > 20.6 µM

Nc1ccc2ncccc2c1N
activity change, negative = inhibition [1]: 5.69%
activity change, negative = inhibition [2]: -85.4% (active)
activity, negative = inhibition [3]: -11.2%
Potency [4]: > 20.6 µM

COc1ccccc1N1CCN(C(=O)c2c(C)cc(=O)oc2C)CC1
activity change, negative = inhibition [1]: 10.3%
activity change, negative = inhibition [2]: -1.71%
activity, negative = inhibition [3]: 6.24%
Potency [4]: > 20.6 µM

C=CCn1c(SCC(=O)NC23CC4CC(CC(C4)C2)C3)nc(O)cc1=O
activity change, negative = inhibition [1]: 8.04%
activity change, negative = inhibition [2]: -3.75%
activity, negative = inhibition [3]: -2.84%
Potency [4]: > 20.6 µM

CCN(CC)C(=O)COn1c(SCC(=O)N(CC)CC)nc2ccccc2c1=O
activity change, negative = inhibition [1]: -3.71%
activity change, negative = inhibition [2]: 17.3%
activity, negative = inhibition [3]: 9.4%
Potency [4]: > 20.6 µM

NC(=O)C1CCN(CCC(=O)Nc2ccc(Br)cc2)CC1
activity change, negative = inhibition [1]: 11.3%
activity change, negative = inhibition [2]: -28.6%
activity, negative = inhibition [3]: 5.95%
Potency [4]: > 20.6 µM

CCOC(=O)CNS(=O)(=O)c1cc(-c2nn(C)c(=O)c3ccccc23)ccc1C
activity change, negative = inhibition [1]: 7.12%
activity change, negative = inhibition [2]: -12.6%
activity, negative = inhibition [3]: -5.95%
Potency [4]: > 20.6 µM

Nc1ccc2oc3ncccc3c(=O)c2c1
activity change, negative = inhibition [1]: 7.58%
activity change, negative = inhibition [2]: 10.7%
activity, negative = inhibition [3]: -3.84%
Potency [4]: > 20.6 µM

C=CCc1c(C)c(C#N)c2nc3ccccc3n2c1N1CCN(C)CC1
activity change, negative = inhibition [1]: -17.1%
activity change, negative = inhibition [2]: 4.5%
activity, negative = inhibition [3]: 3.98%
Potency [4]: > 20.6 µM

CC(=O)Oc1ccccc1C1OCCN1C(C)=O (stereo not drawn)
activity change, negative = inhibition [1]: 14.2%
activity change, negative = inhibition [2]: -10.3%
activity, negative = inhibition [3]: 17%
Potency [4]: > 20.6 µM

COc1ccc(OCC(=O)OCCN(C)C)cc1
activity change, negative = inhibition [1]: 7.78%
activity change, negative = inhibition [2]: 11.6%
activity, negative = inhibition [3]: -3.32%
Potency [4]: > 20.6 µM

From PubChem BioAssay (NCATS)
